The entries come from a sample that favours hits as a whole.
ALOX12 inh: blocks human arachidonate 12S-lipoxygenase. Potency, µM (series often up to 108 µM), hits mostly inhibitors. AID 1671190. P18054. purified 12hLO, xylenol orange hydroperoxide absorbance. hit rate 1.1% among 580,000
Target sequence (P18054 whole entry, looked up): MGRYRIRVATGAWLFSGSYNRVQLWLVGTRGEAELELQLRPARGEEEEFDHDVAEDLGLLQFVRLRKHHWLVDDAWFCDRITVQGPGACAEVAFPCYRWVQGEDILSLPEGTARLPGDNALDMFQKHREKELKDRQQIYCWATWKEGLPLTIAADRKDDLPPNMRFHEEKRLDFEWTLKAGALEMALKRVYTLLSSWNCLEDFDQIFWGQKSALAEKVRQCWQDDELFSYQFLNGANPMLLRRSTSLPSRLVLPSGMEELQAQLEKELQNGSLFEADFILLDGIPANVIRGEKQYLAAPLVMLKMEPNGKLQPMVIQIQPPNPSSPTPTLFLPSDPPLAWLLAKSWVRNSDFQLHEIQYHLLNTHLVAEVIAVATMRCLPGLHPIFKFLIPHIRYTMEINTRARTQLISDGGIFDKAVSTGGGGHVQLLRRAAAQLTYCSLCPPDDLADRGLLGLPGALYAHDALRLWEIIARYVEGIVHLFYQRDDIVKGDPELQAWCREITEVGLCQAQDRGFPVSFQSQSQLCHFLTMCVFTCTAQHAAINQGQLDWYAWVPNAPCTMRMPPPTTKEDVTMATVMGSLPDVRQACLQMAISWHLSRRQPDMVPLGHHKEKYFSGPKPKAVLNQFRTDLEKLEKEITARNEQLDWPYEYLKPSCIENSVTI
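Purified human 12hLO (150 nM final) in 25 mM Hepes, 0.01% Triton X-100, pH 7.0 was preincubated 15 min at room temperature with compound. Then 40 uM arachidonic acid was added, 30 min. Hydroperoxide was read by Fe-XO absorbance ratio 573/405 nm.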
TDP1 cell noCPT: qHTS for Inhibitors of human tyrosyl-DNA phosphodiesterase 1 (TDP1): qHTS in cells in absence of CPT. DT40 Tdp1-/- hTDP1 cells, no CPT, ATP luminescence, 48 h. Potency, µM (titrated, usually from 46.2 µM), most hits filed as inhibitors. hit rate 15% among 420,000. AID 686978, 2013; note: nearly all actives have a fitted effect of over 55% in size
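Growth of hTDP1-complemented DT40 Tdp1-knockout cells is measured by ATP luminescence after at least 48 hr compound exposure at 37 °C, with DMSO substituting for the 20 nM CPT used in the parallel screen.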
HT1080 IDH1KD tx: toxicity to HT-1080 IDH1 knockdown cells (counter line) | HT-1080 IDH1 knockdown viability, ATP luminescence, 48 h | Potency, µM (highest dose often 46.1 µM), hits mostly cytotoxic | hit rate 2% among 360,000 | AID 686971
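IDH1KD HT-1080 cells, 750/well, RPMI + 5% FBS; compound pinned after 2 h settling; 48 h, 37 °C; CellTiter-Glo luminescence; % activity normalised to DMSO and no-cell wells; curves fitted, classed by r2 and efficacy.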
HT1080NT lethal: kills 2HG-producing HT-1080-NT fibrosarcoma cells; hit rate 1.6% among 360,000; AID 686970; Potency, µM (series often up to 46.1 µM), usual class: cytotoxic; HT-1080-NT fibrosarcoma viability, CellTiter-Glo ATP luminescence, 48 h;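 note: NT is the 2HG producing partner of a matched IDH1 knockdown line; nearly all actives have a fitted effect of over 55% in size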
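750 cells/well, RPMI + 5% FBS; 2 h settle, compound pin-transfer, 48 h at 37 degrees C. CellTiter-Glo 10 min RT, luminescence. Normalized to DMSO and media-only wells.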
TDP1 cell CPT: DT40-hTDP1 cell growth loss with CPT; AID 686979; chicken DT40 Tdp1-/-;hTDP1 cells + 20 nM CPT, ATP luminescence, 48 h; Potency, µM (titrated, usually from 46.2 µM), most hits filed as inhibitors; hit rate 12% among 420,000; note: nearly all actives have a fitted effect of over 55% in size
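Chicken DT40 Tdp1-/- cells complemented with human TDP1, 400 cells/well, exposed to compounds plus 20 nM camptothecin for at least 48 h at 37 C; viability read as ATP content by CellTiter-Glo luminescence.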
IL-1B inflam inh: blocks inflammasome-driven IL-1 beta release; activity change, % at 57.5 µM; THP-1 LPS/ATP IL-1B secretion, AlphaLISA, 16 h; stronger effect = lower value; hit rate 4.7% among 360,000; AID 743279; in the data active = activity change below about -50%; inconclusive = mostly about -30% to -49%
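Secreted IL-1B measured by AlphaLISA bead assay after 16 h compound exposure of THP-1 cells; compounds (final up to 57.5 uM) added 1 h before LPS (250 ng/mL) and ATP (1.25 mM) stimulation; lower signal means less secretion.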
Hits are given with their value; . = inactive; ? = inconclusive; / = no result given; ! = not confirmed by another sample; [ ] = dose if it differs, or a comment. Unless noted, calls come from the whole dose curve; as a rule, active = well fitted curve in the direction sought with a large enough effect; inconclusive = small, poorly fitted or top-dose-only effect, or another doubt; inactive = no such curve, though single readings can be large; an effect the other way counts as inactive or inconclusive.

SMILES | ALOX12 inh | TDP1 cell noCPT | HT1080 IDH1KD tx | HT1080NT lethal | TDP1 cell CPT | IL-1B inflam inh
CCOc1ccc(NC(=O)c2ccc(NC(=S)NC3CCCCC3)cc2)cc1 | . | ? | ? | . | 21µM | .
O=C(Cc1csc(NC(=O)Nc2cccc(Cl)c2)n1)NC1CCCC1 | . | ? | . | . | ? | .
O=C(Nc1cccc(OCC2CCCO2)c1)C1CCN(C(=O)Nc2ccccc2)CC1 (stereo unspecified) | . | / | / | / | / | /
CN1CCN(C(c2ccc(C(F)(F)F)cc2)c2ccc3cccnc3c2O)CC1 (stereo unspecified) | 18µM | 8.2µM | ? | . | 8.2µM | -85
Cc1ccc(CN(CCc2ccccc2)C(=O)c2cccc(C#N)c2)s1 | . | / | / | / | / | /
O=C(c1ccncc1)N1CCCC(N2CCN(c3cccc(C(F)(F)F)c3)CC2)C1 (stereo unspecified) | . | ? | . | . | 16µM | .
CN(O)/C=c1/ccc2c(n1)C(=O)C=CC=2 | . | 4.61µM | ? | ? | 4.61µM | .
C[C@@H]1CCCCO[C@@H](CN(C)Cc2ccc3c(c2)OCO3)[C@@H](C)CN([C@H](C)CO)C(=O)c2cc(NS(=O)(=O)c3ccccc3)ccc2O1 | . | 10µM | ? | ? | 18µM | .
CCCNC(=O)C1CCN(c2ccc(S(=O)(=O)N3CCOCC3)cc2Cl)CC1 | . | . | . | . | 14.6µM | .
CCC1Oc2ccc(NC(=O)COC)cc2CN(Cc2cc(F)cc(F)c2)C1=O (stereo unspecified) | . | / | / | / | / | /
O=C(O)COc1ccccc1/C=N/Nc1ccc(S(=O)(=O)Nc2ccc(Cl)cc2)cc1[N+](=O)[O-] | 32µM | . | . | . | . | .
COc1ccc(-c2cc3nccn3c(Nc3ncccc3C(N)=O)n2)cc1OC | 1.4µM | / | / | / | / | /
CC(Oc1ccccc1)C(=O)N1CC(Oc2cccc(-c3nc(-c4ccccc4)no3)c2)C1 (stereo unspecified) | . | / | / | / | / | /
Cc1[nH]c2ccccc2c1C(=O)C(=O)Nc1ccc(F)c(Cl)c1 | . | / | / | / | / | /
Cc1ccc(C(=O)N2CCCC(N3CCN(c4cccc(C(F)(F)F)c4)CC3)C2)s1 (stereo unspecified) | . | 6.5µM | . | ? | 1.3µM | .
CCc1ccc(CN2CCC3(CC2)Cc2ccccc2CNC3=O)cc1 | .[6.33 µM] | / | / | / | / | /
C[C@H](NC(=O)[C@H]1N2C(=O)c3ccccc3C2SC1(C)C)C(=O)NCc1ccc(F)cc1 (stereo partly specified) | . | / | / | / | / | /
CCOC(=O)C1=C(C)N=c2s/c(=C\c3cccn3C)c(=O)n2C1c1cccc(OC)c1OC (stereo unspecified) | . | 21µM | . | . | ? | .
O=C(Nc1ccc2nc(N3CCOCC3)sc2c1)c1ccccc1 | . | . | . | . | . | .
Cc1ccccc1Oc1ccc2c(c1)[C@@H]1C[C@H](N(C)C(=O)Nc3cc(Cl)cc(Cl)c3)[C@H]([C@H](C)O)C(=O)N1CC2 | . | 18µM | . | . | ? | ?
Cc1cc(C)cc(N(CC(=O)NCc2ccco2)S(=O)(=O)c2c(C)noc2C)c1 | . | . | . | . | . | .
COc1cccc(CC(=O)N2CCC(c3noc(CO)n3)C2)c1 (stereo unspecified) | . | / | / | / | / | /
CCCCC(CC)CNC(=O)CCCn1c(=O)[nH]c2ccsc2c1=O (stereo unspecified) | . | ? | / | / | 15µM | /
CC[C@](N)(CCC(=O)O)C(=O)O | 2.8µM! | 19µM! | / | / | . | /
CCOC(=O)Cc1ccc(NC(=O)NC(C)C(=O)N2CCc3ccccc32)cc1 (stereo unspecified) | . | / | / | / | / | /
COc1ccc2c(CCNC(=O)CSc3nc(Cl)nc4nc[nH]c34)c[nH]c2c1 | . | / | / | / | / | /
Cc1cc(NS(=O)(=O)c2ccc(NC(=S)NC(=O)c3cccnc3)cc2)no1 | ? | . | . | . | . | .
COc1ccc(C(=O)NCCSCc2ccccc2)cc1OC | . | . | . | . | . | .
Cc1cc(/C=N/n2cnnc2)c(C)n1-c1ccc(OCc2ccc(Cl)cc2)cc1 | . | 3.26µM | ? | . | 4.61µM | -81.6
CCCCc1c(C)nc(Nc2nc(C)c3cc(OC)ccc3n2)[nH]c1=O | . | / | / | / | / | /
